Test results taken from the supplement of paper PMC4237247.

These molecules were tested on HeLa (assay: percent cells in G2/M phase; higher = more G2/M arrest). Settings: 10 µM; 20 h; hit class: G2/M-phase inhibitor.
Method: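 HTS of 79,827 drug-like compounds at 10 uM. HeLa cells in 384-well plates were treated for 20 h, fixed, stained with Vybrant DyeCycle Green and scanned on an Acumen eX3 cytometer to give per-well cell cycle profiles. Only G2/M hits (>=67% G2/M) are listed.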

| Structure (SMILES) | percent cells in G2/M phase [%] |
| --- | --- |
| CN1Cc2c(ccc3c2OCO3)[C@@H]2[C@H]1c1cc3c(cc1C[C@@H]2O)OCO3 [Chelidonine monohydrate (+)] | 72 |
